The values below come from PubChem BioAssay (NCI).

Several values for one entry are separate records, joined by “and”; a condition that tells them apart may be missing. Identical values can stand only once. About 83,000 compounds went through this panel and 20% of them were active in at least one assay; those are over-represented in the sample as a whole.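 96-well plates, one dose, 48 hours. Percent growth reported; active if below 10.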 Activity calls are given as the source filed them.

This assay deals with HCT-15 colon. Nature of the assay: NCI-60 one-dose screen, 48 h (100 = growth as untreated, 0 = no growth, -100 = all killed). The conditions noted are these: 10 µM unless noted. As for the experimental part: Growth inhibition of the HCT-15 human tumor cell line is measured as a screen for anti-cancer activity. Cells are grown in 96 well plates and exposed to the test compound for 48 hours. Compounds are tested at a single concentration, which is 10^-5 M for most compounds. The reported endpoint is percent growth (GI% or GIPRCNT), where numbers from 0 - 100% represent growth inhibition, and numbers from -100% - 0 represent cell death. For example, a value of 40 represents 60% growth inhibition. A value of 0 means no net growth occurred over the course of the experiment. A value of -40 indicates 40% of cells at the beginning of the experiment died by the end of the experiment. A value of -100 means all cells are dead at the end of the experiment.
NCI-60 Human Tumor Cell Lines Screen was performed using the standard one-dose NCI protocol, which is described in more detail at https://dtp.cancer.gov/discovery_development/nci-60/default.htm.
Compounds with GIPRCNT values below 10 were considered active. Activity score was based on GIPRCNT using the following formula: […]
Score is 0 for GIPRCNT values of 100 or above, 50 for GIPRCNT values of 0, and 100 for GIPRCNT values of -100.
For `Cc1csc(/N=C(N)/N=C(\N)c2cccs2)n1`, the growth was 100% (inactive).

Turning to `CC[C@]12CC(C(=O)OC)=C3Nc4ccccc4[C@@]34CCN(C14)[C@@H]1c3cc4c(cc3O[C@@H]1[C@H]2O)NC1=C(C(=O)OC)C[C@@]2(CC)C3N(CC[C@@]143)C[C@H]1O[C@H]12` (stereo not given in full), the growth is 3.59% (active).

On to `CCCCCC[n+]1ccc(SCC(=O)n2ccc3ccccc32)c2ccccc21`, for which the growth was 94.3% (inactive).

Consider `CN1CCN(c2ccc(Nc3nc(NCCNS(=O)(=O)c4ccc(Cl)cc4)c4sccc4n3)cc2)CC1`, for which the growth was 47.7% (inactive).

Regarding `O=C(CCCCCCNC(=O)C(O)(O)C(F)(F)F)Nc1ccc(Br)cc1`, the growth is 20.8% (inactive).

As for `CCCc1cc2cc(-n3nc(CC)c4c3CC(C)(C)CC4=O)cc(NC3CCC(O)CC3)c2c(=O)[nH]1` (stereo not given), the growth is 17% (inactive).

Turning to `CCOC(=O)c1cccc(NC2=C(Cl)C(=O)C(C)=C(C)C2=O)c1`, the growth is 99.3% (inactive).

As to `COc1cc2c3c(cc4c5c(ccc4c3c1OC)OCO5)N(CCN(C)C)C2=O`, the growth is -6.74% (active).

As for `Cc1cc2nc3c4cc(C#N)ccc4n(CCN(C)C)c3nc2cc1C`, the growth was 2.02% (active).

Regarding `CC(=O)c1cc(C(=O)N2c3ccccc3Sc3ccccc32)n2c1ccc1ccccc12`, the growth was 41.6% (inactive).

Consider `CC1=C(C)C(=O)C(Nc2cccc(C(=O)OC(C)(C)C)c2)=CC1=O`, for which the growth is 60.4% (inactive).

Turning to `COc1cc(-c2nc(-c3ccccc3)[nH]c2-c2ccnc(NCCCNS(=O)(=O)c3ccc(C)cc3)n2)ccc1F`, the growth was 62.9% (inactive).

Regarding `Cc1ccc2c(n1)C(=O)C(Cl)=C(Nc1ccc(C#N)cc1)C2=O`, the growth is 1.89% (active).

`CN(C)c1ccc(/C=N/Nc2nc(N/N=C/c3ccc(N(C)C)cc3)nc(N3CCCCC3)n2)cc1`: the growth is 0.121% (active).

`N#Cc1cnc2ccc(-c3cnc4n[nH]nc4c3)cc2c1N1CCc2cc(F)c(Cl)cc21`: the growth was 12.3% (inactive).

With `COc1cccc2c1C=CC1(O2)Oc2cccc(OC)c2C=C1C` (stereo not given), the growth is 24.9% (inactive).

In the case of `CN1CCN(c2ccc(Nc3nc(NCCCNS(=O)(=O)c4ccc(Cl)cc4)c4sccc4n3)cc2)CC1`, the growth is 6.7% (active).

For `COc1cc2oc(-c3cccc(NC(=O)[C@@H](N)C(C)C)c3)cc(=O)c2c(OC)c1OC`, the growth was 97.9% (inactive).

Consider `CC(C)NC(=O)c1cc(-c2ccc(NC(=O)Nc3ccc(F)cc3)cc2)nc2cccnc12`, for which the growth was 99.5% (inactive).

For `COc1ccc(-c2nc(C#N)c(N3CCC(S(=O)(=O)N4CCOCC4)CC3)o2)cc1`, the growth was 105% (inactive).

Turning to `N#Cc1c(-c2cccs2)cc(-c2cnccn2)nc1SCC(=O)N/N=C/c1cccs1`, the growth is 62.8% (inactive).

With `Cn1cc(-c2nc(N)nnc2-c2c[nH]c3ccc(Br)cc23)c2cc(F)ccc21`, the growth was 77.2% (inactive).

`COCCOc1ccc2ncc(C#Cc3cncc(C(=O)Nc4ccc(CN5CCN(C)CC5)c(C(F)(F)F)c4)c3)n2n1`: the growth was 0.122% (active).

Regarding `CCCCSC1=C(Cl)CN(c2ccc(Cl)cc2)C1=O`, the growth is 96.1% (inactive).

As to `CC[C@]12C=CCN3CC[C@@]4(c5ccc(OC)cc5N(C)[C@H]4[C@@](O)(C(=O)OC)[C@@H]1OC(=O)CCN1CCc4ccccc4C1)[C@@H]32`, the growth was 84.8% (inactive).

On to `O=C(CSc1nc2ccccc2c(=O)n1-c1ccc(Cl)cc1)N/N=C/c1ccc(Oc2ccc(Cl)cc2)cc1`, for which the growth was 10.4% (inactive).

Consider `COc1ccc(-c2c3c(cn2Cc2cccc(OC)c2)-c2oncc2CCC3)cc1`, for which the growth is 95.1% (inactive).

On to `CN1CCN(c2ccc(Nc3nc(NCCNS(=O)(=O)c4ccc5ccccc5c4)c4sccc4n3)cc2)CC1`, for which the growth is 7.96% (active).

As for `N#Cc1c(-c2cccs2)cc(-c2cnccn2)nc1SCC(=O)N/N=C/c1ccccc1`, the growth is 39.1% (inactive).

Turning to `O=C(COc1ccc(/C=C2\C(=O)Nc3ccc(F)cc32)cc1)Nc1ccccc1`, the growth was 99.1% (inactive).

For the compound `CCCCOc1ccc(S(=O)(=O)N2CCN(c3nc(C)cc(N4CCOCC4)n3)CC2)cc1`, the growth was 5.32% (active).

For `Cc1ccsc1[C@H]1c2[nH]c3ccccc3c2C[C@H]2C(=O)N(CCCCCCC(=O)NO)CC(=O)N12`, the growth is 99.1% (inactive).

Turning to `O=S1SC(c2ccccc2)=NN1c1cc(F)cc(F)c1` (stereo not given), the growth was 28.7% (inactive).

In the case of `C/C=C/CC(C)C(O)[C@H](NC(=O)[C@@H]1CCCN1C(=O)[C@](C)(CC)NC(=O)CCCCCCCCC)C(=O)N[C@@](C)(CC)C(=O)N[C@@H](CCC(N)=O)C(=O)N[C@H](CCC(N)=O)C(=O)NC(C)(C)C(=O)NC(C)(C)C(=O)N[C@@H](CCC(N)=O)C(=O)N[C@H](CC(C)C)C(=O)N[C@H](CO)CC(C)C` (stereo not given in full), the growth is 76.9% (inactive) and -9.08% (active).

Turning to `C#C[C@]1(O)CC[C@H]2[C@@H]3CC=C4c5sc(Nc6ccc(C)cn6)nc5CC[C@]4(C)[C@H]3CC[C@@]21C`, the growth was -45.6% (active).

For the compound `O=C(CCCCCCNC(=O)c1csc(Br)n1)NO`, the growth is 60.5% (inactive).

Consider `CCS(=O)(=O)Nc1ccc(C(=O)CC2(O)C(=O)Nc3ccccc32)cc1` (stereo not given), for which the growth is 100% (inactive).

As for `C#Cc1cc(C(=O)Nc2ccc(CNCCN3CCOCC3)c(C(F)(F)F)c2)ccc1C`, the growth was 88% (inactive).

In the case of `C1=CC(c2nn3c(-c4ccccc4)nnc3s2)=Cc2ccccc2O1`, the growth was 23.5% (inactive).

For the compound `CCN(CC)c1ccc(/C=N/NC(=O)c2ccc(NS(C)(=O)=O)cc2)cc1`, the growth is 20.4% (inactive).
